According to PubChem BioAssay (NCATS):
“And” between values parts separate entries of the source, which are not always exact repeats. Equal values may be shown once. Inconclusive results are not listed. The source made the active and inactive calls. Calls come from the whole dose curve; as a rule, active = well fitted activation curve with a large enough effect; inconclusive = small, poorly fitted or top-dose-only effect; inactive = no such curve, though single readings can be large or run the other way.

What follows are compounds tested against Cellular tumor antigen p53 (Homo sapiens) (UniProt P04637) (assay: Primary qHTS for small molecule compounds that upregulate eGFP-tagged delta133p53alpha (in N-terminal) cells. (AID 2060322; note: nearly all actives have a fitted effect of over 75% in size;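 for activation: cells pre-induced with doxycycline then dosed without doxycycline; series mostly up to about 56 µM; 0% = DMSO vehicle and 100% = reference activator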)). Conditions: NCI-H358 eGFP-delta133p53alpha fluorescence, 24 h; activation: active compounds read high.
Chain of Cellular tumor antigen p53 (Homo sapiens) (P04637 whole entry, looked up): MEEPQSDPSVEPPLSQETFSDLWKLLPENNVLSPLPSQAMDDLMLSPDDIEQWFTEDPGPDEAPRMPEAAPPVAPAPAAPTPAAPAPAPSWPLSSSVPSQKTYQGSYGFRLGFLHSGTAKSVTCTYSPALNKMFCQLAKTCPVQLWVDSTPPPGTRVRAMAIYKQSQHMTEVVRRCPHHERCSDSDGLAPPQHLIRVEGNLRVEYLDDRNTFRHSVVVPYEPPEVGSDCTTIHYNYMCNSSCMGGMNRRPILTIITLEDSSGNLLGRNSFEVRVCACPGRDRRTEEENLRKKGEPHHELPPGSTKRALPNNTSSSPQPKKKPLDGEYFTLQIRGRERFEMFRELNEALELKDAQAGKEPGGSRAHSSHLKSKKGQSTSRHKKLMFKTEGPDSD
From the text: Assay Development and Screening Technology
National Center for Advancing Translational Sciences (NCATS),
National Institute of Health (NIH), Rockville, Maryland
Cellular senescence (CS) is one of the hallmarks of aging and age-related diseases. Senescent cells are characterized by an irreversible growth arrest, an increase in senescence-associated beta-galactosidase (SA-beta-gal) activity and p16INK4a expression, an activation of the DNA damage response pathways, and the emergence of a senescence-associated secretory phenotype (SASP).
Delta133p53alpha, a human/primate-specific p53 protein isoform, delays or inhibits the induction of CS and SASP in various types of human cells, including progeria-derived fibroblasts, primary normal astrocytes, and CD8+ T lymphocytes. Induction of delta133p53alpha with small molecule compounds may provide therapeutic opportunities for inhibition of senescence/SASP-associated pathologies in progeria syndromes, astrocyte-mediated neuroprotection in neurodegenerative diseases, and possibly prevention and treatment of a wider range of senescence- and aging-associated diseases.
Here we report the development and validation of a cell-based quantitative high throughput screening (qHTS) assay in 1,536-well format. This qHTS assay uses the NCI-H358 cell line with doxycycline-inducible expression of enhanced green fluorescent protein (eGFP)-tagged delta133p53alpha, which allows efficient and highly quantitative measurement of the protein levels.
PROTOCOL TABLE (as described by Inglese J, Shamu CE and Guy RK. 2007)
SEQUENCE No. (e.g., 1, 2, 3, etc.); […] (e.g., Cells, Incubation, Reagent, etc.); VALUE; DESCRIPTION.
1; Cells; 4uL; 800 doxycycline treated cells / well in doxycycline-free media, 1536-well black, clear-bottom low base Aurora microplates.
2; Compounds; 23 nL; Kalypsis pin tool (Wako) equipped with 1536-well pin heads, 5-azacytidine positive control.
3; Incubation; 24 hr; 37C, 5% CO2; 95% relative humidity.
4; Aspiration; 1x; BioTek EL406 washer dispenser (Agilent).
5; Fixing; 3.5% paraformaldehyde, BioTek EL406 washer dispenser (Agilent).
6; Washing; 1x PBS; BioTek EL406 washer dispenser (Agilent).
7; Nuclei staining; 1:1000 dilution of Hoechst 33342 (Thermofisher), BioTek EL406 washer dispenser (Agilent).
8; Incubation; 20 min; in the dark at room temperature.
9; Washing; 2x, 1x PBS (ThermoFisher), BioTek EL406 washer dispenser (Agilent).
10; Reagent; 10 uL; 1x PBS per well, sealed with clear adhesive tape.
NOTES (numbers refer to sequence numbers above).
1. NCI-H358 cells expressing eGFP-tagged delta133p53alpha were grown in T75 culture flasks and treated with doxycycline for 24h, at 10 ng/ml for eGFP-D133p53a cells (N-terminal cell) and 100 ng/ml for D133p53a-eGFP cells (C-terminal cells). Cells were trypsinized, counted using a Counted 3 Automated Cell Counter (Thermo Fisher), and diluted to a concentration of 200,000 cells/ml. A Multidrop Combi Reagent Dispenser (ThermoFisher) was used to dispense 800 cells/well in […] of doxycycline-free media, into 1536-well black/clear bottom low base plates (AuroraMicroplates).
2. After plating cells, 23 nl of compound library, DMSO vehicle control or positive control (5-azacytidine) were transferred by Pin Tool (Wako). The plate map layout was the same for each plate: (column 1) non-doxycycline treated cells + DMSO vehicle control; (column 2) doxycycline treated cells + DMSO vehicle control baseline; (column 3) doxycycline treated cells + positive control 57.5 uM final concentration 5-azacytidine; (column 4) doxycycline treated cells + serial dilution of 5-azacytidine, 16-point 1:2 titration spanning 1.8 nM to […] final concentration; (columns 5-48) doxycycline treated cells + titration of library compounds.
3. Cells were incubated at 37 °C, 5 % CO2, 95% RH with breathable metal lid for 24h.
4-10. […] After two washes, 10 ul of 1X PBS (Thermo Fisher) was dispensed to each well. Clear adhesive plate seals (VWR) were applied and plates stored at 4 °C.
11. […]
Potency is the fitted concentration of half-maximal effect.

| SMILES | activation | Potency |
| --- | --- | --- |
| CC(C)c1onc(-c2c(Cl)cccc2Cl)c1COc1ccc(C=Cc2cccc(C(=O)O)c2)c(Cl)c1 | -0.915% (inactive) |  |
| CC(CO)C1CCC2(C)CC3C(CO)CC(O)C3C(C)(O)C/C=C/12 (stereo not given) | -8.04% (inactive) |  |
| Cc1nc2ccc(-n3ncc(C(=O)c4cc5ccccc5[nH]4)c3N)cc2[nH]1 | 1.79% (inactive) |  |
| CC(C)=CCC[C@](C)(O[C@@H]1O[C@H](CO[C@@H]2OC[C@@H](O)[C@H](O)[C@H]2O)[C@@H](O)[C@H](O)[C@H]1O)[C@H]1CC[C@]2(C)[C@@H]1[C@H](O)C[C@@H]1[C@@]3(C)CC[C@H](O[C@@H]4O[C@H](CO)[C@@H](O)[C@H](O)[C@H]4O)C(C)(C)[C@@H]3CC[C@]12C | 6.33% (inactive) |  |
| C=C(C)[C@@H]1CC[C@]2(CO)CC[C@]3(C)[C@H](CC[C@@H]4[C@@]5(C)CC[C@H](O)C(C)(C)[C@@H]5CC[C@]43C)[C@@H]12 |  | 10.4 µM (active) |
| O=C(O)C1=CCCN(CCON=C(c2ccccc2)c2ccccc2)C1 | 20.9% (inactive) |  |
| C/C=C/C=C/C(=O)O[C@@H]1C=C2COC(=O)[C@]2(O)[C@@]2(C)CCCC(C)(C)[C@H]12 | -3.82% (inactive) |  |
| Fc1ccccc1CNCc1ccc(-c2ccnc3[nH]ccc23)cc1 | 7.14% (inactive) |  |
| O=C(O)C1CCC1 | -6.69% (inactive) |  |
| C[C@H]1CC(=O)Nc2cccc(-c3cnn(C(C)(C)C)c3)c2N1 | -12.5% (inactive) |  |
| C=C1C(=O)O[C@@H]2C[C@@H](C)[C@]34C[C@]5(C(=O)O[C@H]6CC(C)=C([C@H](C)CCCO)[C@H](OC(=O)C(C)CC)[C@H]65)[C@@H](C(C)=C3C[C@@H]12)[C@H]4OC(C)=O (stereo not given in full) |  | 6.3 µM (active) |
| OC[C@H]1O[C@@H](OCc2ccccc2)[C@H](O[C@@H]2OC[C@@H](O)[C@H](O)[C@H]2O)[C@@H](O)[C@@H]1O | -14.3% (inactive) |  |
| Cc1cn2cc(C(=O)N(C)CCO)cc(N[C@@H]3CCOc4cccc(C)c43)c2n1 | -18% (inactive) and -4.46% (inactive) |  |
| Cc1cc(OCCCS(C)(=O)=O)cc(C)c1-c1cccc(COc2ccc(C3=CC(=O)NS3=O)cc2)c1 (stereo not given) | -18.3% (inactive) |  |
| C[C@@H]1CC[C@]2(C(=O)O)CC[C@]3(C)C(=CCC4[C@@]5(C)CC[C@H](O)[C@](C)(C(=O)O)C5CC[C@]43C)C2[C@]1(C)O (stereo not given in full) | 8.4% (inactive) |  |
| CN(C)C/C=C/C(=O)Nc1ccc(C(=O)Nc2cccc(Nc3ncc(Cl)c(-c4c[nH]c5ccccc45)n3)c2)cc1 |  | 269 nM (active) and 343 nM (active) |
| Cc1cccc(C)c1NC(=O)c1cc(S(N)(=O)=O)c(Cl)cc1O | -9.21% (inactive) |  |
| O=C(/C=C/N1C[C@@H]2C[C@@H]1CN2c1ccccn1)c1ccccc1O | -4.33% (inactive) |  |
| CC[C@@H]1C(=O)N(C)c2cnc(Nc3ccc(C(=O)NC4CCC(N5CCN(CC6CC6)CC5)CC4)cc3OC)nc2N1C(C)C (stereo not given in full) | -21.7% (inactive) |  |
| O=C(Nc1ccc(OC(F)(F)F)cc1)c1sccc1NCc1ccnc2ccccc12 | 27.4% (inactive) |  |

| SMILES | activation | Potency |
| --- | --- | --- |
| COc1cc(C(=O)NC2CCN(C)CC2)ccc1Nc1ncc2c(n1)N(C1CCCC1)CCC(=O)N2C(C)C | 7.36% (inactive) |  |
| COc1cccc2c1C(=O)c1c(O)c3c(c(O)c1C2=O)C[C@@](O)(C(=O)CO)C[C@H]3O[C@H]1C[C@H](N)[C@H](O)[C@H](C)O1 | -35.6% (inactive) |  |
| NC[C@H]1O[C@@H](n2cnc3c(N)ncnc32)[C@H](O)[C@@H]1O | 4.39% (inactive) |  |
| O=C1OCCN1/N=C/c1ccc([N+](=O)[O-])o1 | -3.35% (inactive) |  |
| CCN(c1nc(N)c(C(=O)N=C(N)N)nc1Cl)C(C)C | -41.7% (inactive) |  |
| Clc1ncoc1-c1c[nH]c2ccccc12 | 11.5% (inactive) |  |
| CCOC(=O)CCN(C(=O)c1ccc2c(c1)nc(CNc1ccc(C(=N)N)cc1)n2C)c1ccccn1 | -4.77% (inactive) |  |
| CC(C(=O)O)c1ccc2c(c1)CC(=O)c1ccccc1S2 (stereo not given) | 0.619% (inactive) and -1.69% (inactive) and -1.43% (inactive) |  |
| CN1C(=O)CC(c2ccccc2)C1=O (stereo not given) | 10.7% (inactive) |  |
| CO/N=C(\C(=O)N[C@@H]1C(=O)N2C(C(=O)O)=C(CSc3nc(=O)c(O)nn3C)CSC12)c1csc(N)n1 (stereo not given in full) | 4.05% (inactive) |  |
| Fc1ccc(-c2nc(-c3ccccc3F)[nH]c2-c2ccncc2)cc1 | 17% (inactive) |  |
| COc1cc2nc(-c3cc(F)ccc3O)nc(N[C@@H]3CNC[C@@H]3C(C)(C)O)c2cc1OC |  | 34.3 µM (active) |
| CCN(c1cc(-c2ccc(CN3CCOCC3)cc2)cc(C(=O)NCc2c(C)cc(C)[nH]c2=O)c1C)C1CCOCC1 | -17.7% (inactive) |  |
| COc1cc2c(NC3CCN(C(C)C)CC3)nc(C3CCCCC3)nc2cc1OCCCN1CCCC1 | 27.1% (inactive) and 25.7% (inactive) |  |
| CCOC(=O)c1ncn2c1CN(C)C(=O)c1cc(F)ccc1-2 | -0.975% (inactive) and -12.6% (inactive) and 1.77% (inactive) |  |
| COc1cc2nc(N3CCCCC3)nc(NC3CCN(C)CC3)c2cc1OC |  | 38.5 µM (active) |
| CC1=CC(=O)CC(C)(C)[C@H]1/C=C/C(CO)O[C@@H]1O[C@H](CO)[C@@H](O)[C@H](O)[C@H]1O (stereo not given in full) | 9.16% (inactive) |  |
| Cc1nc2cc(-c3cc(F)cc(C#N)c3)ccc2s1 | -1.91% (inactive) |  |
| CCC(C)(OC(C)=O)C(=O)O[C@H]1[C@H](OC(C)=O)[C@]2(CO)[C@H](O)[C@H](O)[C@]3(C)C(=CCC4[C@@]5(C)CC[C@H](O[C@@H]6O[C@H](C(=O)O)[C@@H](O)[C@H](O[C@@H]7OC[C@H](O)[C@H](O[C@@H]8OC[C@H](O)[C@H](O)[C@H]8O)[C@H]7O)[C@H]6O[C@@H]6O[C@H](CO)[C@@H](O)[C@H](O)[C@H]6O)C(C)(C)C5CC[C@]43C)[C@@H]2CC1(C)C (stereo not given in full) |  | 3.2 µM (active) |
| N#Cc1ccc(-c2cnc3[nH]cc(NC(=O)c4cccnc4)c3c2)cc1 | -4.46% (inactive) |  |
